Results filed as inconclusive are left out. Active and inactive are the calls of the source. The call rests on the fitted dose curve; in most records, active means well fitted inhibition curve with a large enough effect; inconclusive means small, poorly fitted or top-dose-only effect; inactive means flat fitted curve, though single readings scatter.
Assays:
Test in all cases: qHTS profiling for inhibitors of Plasmodium falciparum proliferation (AID 504749); further: nearly all actives have a fitted effect of over 60% in size;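 on activity, negative = inhibition: 0% = DMSO vehicle and full inhibition = artemisinin control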
Settings in all cases: P. falciparum in erythrocytes, SYBR Green DNA, 72 h; series mostly up to 28.7 µM
[1] = tested on: CP265
How it was run: (§1)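 Fluorescence of SYBR Green-bound parasite DNA, read at 485/535 nm, served as the growth measure. Infected erythrocytes were cultured with compound 72 h; artemisinin (0.29 uM) and DMSO wells defined the normalization range.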

[2] = tested on: CP266
How it was run: as §1

[3] = tested on: CP268
How it was run: as §1

[4] = tested on: CP269
How it was run: as §1

[5] = tested on: CP286
How it was run: as §1

[6] = tested on: CP291
How it was run: as §1

[7] = tested on: CP297
How it was run: as §1

[8] = tested on: CP305
How it was run: as §1

[9] = tested on: CP315
How it was run: as §1

[10] = tested on: CP325
How it was run: as §1
Potency means the concentration at half of the fitted maximal effect.

CN1C(=O)NC(=O)C(C)(C2=CCCCC2)C1=O (stereo not given)
inactive: Potency [1] | outcome [2] | Potency [3] | Potency [4] | Potency [5] | Potency [6] | Potency [7] | Potency [8] | Potency [9] | Potency [10]

Nc1ccc([As](=O)(O)O)cc1
inactive: Potency [1] | outcome [2] | Potency [3] | Potency [4] | Potency [5] | Potency [6] | Potency [7] | Potency [8] | Potency [9] | Potency [10]

CCCCCCC(=O)CCCCCC/C=C/C[C@@H](O)[C@H](O)[C@@](N)(CO)C(=O)O
inactive: Potency [1] | outcome [2] | Potency [3] | Potency [4] | Potency [5] | Potency [6] | Potency [7] | Potency [8] | Potency [9] | Potency [10]

C[C@](O)(CS(=O)(=O)c1ccc(F)cc1)C(=O)Nc1ccc(C#N)c(C(F)(F)F)c1
inactive: Potency [1] | outcome [2] | Potency [3] | Potency [4] | Potency [5] | Potency [6] | Potency [7] | Potency [8] | Potency [9] | Potency [10]

CN1C(=O)CC(=O)N(c2ccccc2)c2cc(Cl)ccc21
inactive: Potency [1] | outcome [2] | Potency [3] | Potency [4] | Potency [5] | Potency [6] | Potency [7] | Potency [8] | Potency [9] | Potency [10]

O=C(N/N=C/c1ccc([N+](=O)[O-])o1)c1cc([N+](=O)[O-])cc([N+](=O)[O-])c1O
active: Potency [1] 2.24 µM

NCCc1ccc(O)cc1
inactive: Potency [1] | outcome [2] | Potency [3] | Potency [4] | Potency [5] | Potency [6] | Potency [7] | Potency [8] | Potency [9] | Potency [10]

Cc1nnc2n1-c1ccc(Cl)cc1C(c1ccccc1)=NC2
inactive: Potency [1] | outcome [2] | Potency [3] | Potency [4] | Potency [5] | Potency [6] | Potency [7] | Potency [8] | Potency [9] | Potency [10]

O=C(Nc1ccc(Br)cc1)c1cc(Br)cc(Br)c1O
inactive: Potency [1] | outcome [2] | Potency [3] | Potency [4] | Potency [5] | Potency [6] | Potency [7] | Potency [8] | Potency [9] | Potency [10]

Oc1ccc(Cl)cc1
inactive: Potency [1] | outcome [2] | Potency [3] | Potency [4] | Potency [5] | Potency [6] | Potency [7] | Potency [8] | Potency [9] | Potency [10]

O=c1[nH]oc2c1CCNC2
inactive: Potency [1] | outcome [2] | Potency [3] | Potency [4] | Potency [5] | Potency [6] | Potency [7] | Potency [8] | Potency [9] | Potency [10]

C[C@]12CCC(=O)C=C1CC[C@@H]1[C@@H]2CC[C@]2(C)C(=O)CC[C@@H]12
inactive: Potency [1] | outcome [2] | Potency [3] | Potency [4] | Potency [5] | Potency [6] | Potency [7] | Potency [8] | Potency [9] | Potency [10]

NC(=O)CS(=O)C(c1ccccc1)c1ccccc1 (stereo not given)
inactive: Potency [1] | outcome [2] | Potency [3] | Potency [4] | Potency [5] | Potency [6] | Potency [7] | Potency [8] | Potency [9] | Potency [10]

COP(=S)(OC)Oc1ccc(S(=O)(=O)N(C)C)cc1
inactive: Potency [1] | outcome [2] | Potency [3] | Potency [4] | Potency [5] | Potency [6] | Potency [7] | Potency [8] | Potency [9] | Potency [10]

CN1C(=O)COc2c(C(=O)NC3CN4CCC3CC4)cc(Cl)cc21 (stereo not given)
inactive: Potency [1] | outcome [2] | Potency [3] | Potency [4] | Potency [5] | Potency [6] | Potency [7] | Potency [8] | Potency [9] | Potency [10]

c1ccc2c(c1)sc1ccccc12
inactive: Potency [1] | outcome [2] | Potency [3] | Potency [4] | Potency [5] | Potency [6] | Potency [7] | Potency [8] | Potency [9] | Potency [10]

CN1C(=O)CCS(=O)(=O)C1c1ccc(Cl)cc1 (stereo not given)
inactive: Potency [1] | outcome [2] | Potency [3] | Potency [4] | Potency [5] | Potency [6] | Potency [7] | Potency [8] | Potency [9] | Potency [10]

O=C1Nc2ccc(Cl)cc2C(c2ccccc2Cl)=NC1O (stereo not given)
inactive: Potency [1] | outcome [2] | Potency [3] | Potency [4] | Potency [5] | Potency [6] | Potency [7] | Potency [8] | Potency [9] | Potency [10]

Nc1nc(N)nc(NC2CC2)n1
inactive: Potency [1] | outcome [2] | Potency [3] | Potency [4] | Potency [5] | Potency [6] | Potency [7] | Potency [8] | Potency [9] | Potency [10]

C[C@]12CC[C@@H]3c4ccc(OC(=O)N(CCCl)CCCl)cc4CC[C@H]3[C@@H]1CC[C@@H]2O
inactive: Potency [1] | outcome [2] | Potency [3] | Potency [4] | Potency [5] | Potency [6] | Potency [7] | Potency [8] | Potency [9] | Potency [10]

COc1c2c(cc3c1OCO3)CCN(C)C2
inactive: Potency [1] | outcome [2] | Potency [3] | Potency [4] | Potency [5] | Potency [6] | Potency [7] | Potency [8] | Potency [9] | Potency [10]

O=C1c2ccccc2C(=O)C1C(=O)C(c1ccccc1)c1ccccc1
inactive: Potency [1] | outcome [2] | Potency [3] | Potency [4] | Potency [5] | Potency [6] | Potency [7] | Potency [8] | Potency [9] | Potency [10]

CCC1(c2ccccc2)C(=O)N(COC)C(=O)N(COC)C1=O
inactive: Potency [1] | outcome [2] | Potency [3] | Potency [4] | Potency [5] | Potency [6] | Potency [7] | Potency [8] | Potency [9] | Potency [10]

Clc1ccc2c(c1)C(c1ccccc1)=NCc1nncn1-2
inactive: Potency [1] | outcome [2] | Potency [3] | Potency [4] | Potency [5] | Potency [6] | Potency [7] | Potency [8] | Potency [9] | Potency [10]

O=C1OC(c2ccc(O)c(S(=O)(=O)O)c2)(c2ccc(O)c(S(=O)(=O)O)c2)c2c(Br)c(Br)c(Br)c(Br)c21
inactive: Potency [1] | outcome [2] | Potency [3] | Potency [4] | Potency [5] | Potency [6] | Potency [7] | Potency [8] | Potency [9] | Potency [10]

CN1CCC(O)(c2ccc(F)cc2)C(C(=O)c2ccc(F)cc2)C1 (stereo not given)
inactive: Potency [1] | outcome [2] | Potency [3] | Potency [4] | Potency [5] | Potency [6] | Potency [7] | Potency [8] | Potency [9] | Potency [10]

O=C1Nc2ccc(Cl)cc2C(c2ccccc2)=NC1O (stereo not given)
inactive: Potency [1] | outcome [2] | Potency [3] | Potency [4] | Potency [5] | Potency [6] | Potency [7] | Potency [8] | Potency [9] | Potency [10]

CC(C)=CC1C(C(=O)OCN2C(=O)C3=C(CCCC3)C2=O)C1(C)C (stereo not given)
inactive: Potency [1] | outcome [2] | Potency [3] | Potency [4] | Potency [5] | Potency [6] | Potency [7] | Potency [8] | Potency [9] | Potency [10]

O=P1(N(CCCl)CCCl)NCCCO1 (stereo not given)
inactive: Potency [1] | outcome [2] | Potency [3] | Potency [4] | Potency [5] | Potency [6] | Potency [7] | Potency [8] | Potency [9] | Potency [10]

CCC(C)(C)c1ccc(O)cc1
inactive: Potency [1] | outcome [2] | Potency [3] | Potency [4] | Potency [5] | Potency [6] | Potency [7] | Potency [8] | Potency [9] | Potency [10]

Cc1ncsc1CCCl
inactive: Potency [1] | outcome [2] | Potency [3] | Potency [4] | Potency [5] | Potency [7] | Potency [8] | Potency [9] | Potency [10]

O=C1CN=C(c2ccccc2)c2cc([N+](=O)[O-])ccc2N1
inactive: Potency [1] | outcome [2] | Potency [3] | Potency [4] | Potency [5] | Potency [6] | Potency [7] | Potency [8] | Potency [9] | Potency [10]

CNC(C)(C)Cc1ccccc1
inactive: Potency [1] | outcome [2] | Potency [3] | Potency [4] | Potency [5] | Potency [6] | Potency [7] | Potency [8] | Potency [9] | Potency [10]

CCCCC/C=C\C/C=C\C/C=C\C/C=C\CCCC(=O)NCC(=O)O
inactive: activity, negative = inhibition [1] 2.88% [at 2.67 µM] | activity, negative = inhibition [3] -7.02% [at 2.67 µM] | activity, negative = inhibition [4] 0.824% [at 2.67 µM] | activity, negative = inhibition [5] 0.0979% [at 2.67 µM] | activity, negative = inhibition [6] -4.76% [at 2.67 µM] | activity, negative = inhibition [7] -4.97% [at 2.67 µM] | activity, negative = inhibition [8] 3.97% [at 2.67 µM] | activity, negative = inhibition [9] -5.37% [at 2.67 µM] | activity, negative = inhibition [10] 2.88% [at 2.67 µM]

O=c1oc2ccccc2c(O)c1Cc1c(O)c2ccccc2oc1=O
inactive: Potency [1] | outcome [2] | Potency [3] | Potency [4] | Potency [5] | Potency [6] | Potency [7] | Potency [8] | Potency [9] | Potency [10]

COC1CC(=C(c2cccs2)c2cccs2)C[N+](C)(C)C1 (stereo not given)
active: Potency [1] 4.47 µM | Potency [4] 10.7 µM | Potency [5] 11.2 µM

CN1C(=O)C(O)N=C(c2ccccc2)c2cc(Cl)ccc21 (stereo not given)
inactive: Potency [1] | Potency [3] | Potency [4] | Potency [5] | Potency [6] | Potency [7] | Potency [8] | Potency [9] | Potency [10]

O=C1c2ccccc2C(=O)c2ccccc21
inactive: outcome [2] | Potency [3] | Potency [5] | Potency [6] | Potency [7] | Potency [9] | Potency [10]
active: Potency [1] 10 µM

O=C(O)CCCc1ccc(N(CCCl)CCCl)cc1
inactive: Potency [1] | outcome [2] | Potency [3] | Potency [4] | Potency [5] | Potency [6] | Potency [7] | Potency [8] | Potency [9] | Potency [10]

CC(C)c1cccc(C(C)C)c1O
inactive: Potency [1] | outcome [2] | Potency [5] | Potency [8] | Potency [9] | Potency [10]

COP(=S)(OC)SCN1C(=O)c2ccccc2C1=O
inactive: Potency [1] | Potency [3] | Potency [4] | Potency [5] | Potency [6] | Potency [7] | Potency [8] | Potency [9] | Potency [10]

CCOC(=O)CC(SP(=S)(OC)OC)C(=O)OCC (stereo not given)
inactive: Potency [1] | Potency [3] | Potency [4] | Potency [5] | Potency [6] | Potency [7] | Potency [8] | Potency [9] | Potency [10]

C=CCN1C[C@H](C)N([C@H](c2ccc(C(=O)N(CC)CC)cc2)c2cccc(OC)c2)C[C@H]1C
inactive: outcome [2] | Potency [3] | Potency [4] | Potency [6] | Potency [8] | Potency [9] | Potency [10]
